Bioassay records as filed in PubChem BioAssay.
PG9 Ab binder – binds the HIV-1 gp120 antibody PG9 | hit rate 0.43% among 360,000 | inhibition, % at 6.7 µM | TR-FRET gp120-PG9 antibody binding | AID 624416; in the data active = inhibition above about 8.5%
ABCB6 inh MLPCN – inhibitors of human ABC transporter ABCB6; K562-ABCB6 porphyrin accumulation, flow cytometry, 1 h; stronger effect = lower value; fluorescence ratio to DMSO, % at 10 µM; hit rate 0.19% among 360,000; AID 602162;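 active = fluorescence ratio to DMSO below 75%, the collection mean minus 3 SD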;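 note: signal is porphyrin accumulated inside mitochondria; 100% equals median channel fluorescence of DMSO control wells; lower ratio means ABCB6 inhibition with less porphyrin fluorescence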
Target sequence (Q9NP58 whole entry, looked up): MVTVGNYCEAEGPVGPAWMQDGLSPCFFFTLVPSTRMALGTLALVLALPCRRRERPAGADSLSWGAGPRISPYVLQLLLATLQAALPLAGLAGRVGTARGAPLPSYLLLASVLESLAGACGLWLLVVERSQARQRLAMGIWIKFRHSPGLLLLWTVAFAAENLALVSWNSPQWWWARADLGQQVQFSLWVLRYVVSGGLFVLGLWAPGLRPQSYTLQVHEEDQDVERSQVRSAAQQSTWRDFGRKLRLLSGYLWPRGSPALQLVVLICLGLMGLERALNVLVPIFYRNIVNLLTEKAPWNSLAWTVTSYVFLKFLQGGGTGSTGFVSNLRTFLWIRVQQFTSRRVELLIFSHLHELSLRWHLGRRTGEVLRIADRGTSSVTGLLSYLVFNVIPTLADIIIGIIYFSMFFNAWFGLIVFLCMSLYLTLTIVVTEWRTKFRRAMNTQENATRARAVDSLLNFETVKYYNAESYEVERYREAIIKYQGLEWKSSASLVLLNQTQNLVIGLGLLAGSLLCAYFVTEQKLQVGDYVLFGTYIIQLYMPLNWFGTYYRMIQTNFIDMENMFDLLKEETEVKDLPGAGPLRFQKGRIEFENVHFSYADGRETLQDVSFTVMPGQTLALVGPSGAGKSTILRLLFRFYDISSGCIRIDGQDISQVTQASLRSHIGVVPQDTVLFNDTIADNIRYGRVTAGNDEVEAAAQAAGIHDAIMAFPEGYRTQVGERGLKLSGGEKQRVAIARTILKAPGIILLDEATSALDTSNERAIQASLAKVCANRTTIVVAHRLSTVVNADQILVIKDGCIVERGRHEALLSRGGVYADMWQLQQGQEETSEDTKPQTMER
rCAG binder – r(CAG) repeat RNA binding | TO-PRO-1 dye displacement fluorescence | inhibition, % at 3 µM | hit rate 1.3% among 370,000;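 active = inhibition above the plate cutoff, the mean of all test compounds on that plate plus 3 SD, cut at about 35% in these data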;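 note: 0% = DMSO alone and 100% = 100 µM mitoxantrone as full dye displacement; higher means more dye released from RNA so lower well fluorescence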
Granule exo inh – blocks lytic granule exocytosis. inhibition, % at 10 µM. TALL-104 LAMP-1 surface exposure, flow cytometry; cells stimulated with thapsigargin and PMA. hit rate 0.66% among 360,000;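 active = inhibition above about 55%, limit read from the data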
rCAG binder conf – r(CAG) RNA repeat binding, confirmation; shares compounds with rCAG binder; TO-PRO-1 dye displacement fluorescence; inhibition, % at 3 µM; hit rate 70% among 4,300; AID 652065;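 active = inhibition above a per-plate cutoff, the mean inhibition of sample wells plus 3 SD, cut at about 35% in these data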;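 note: loss of TO-PRO-1 fluorescence as compound displaces dye from 1x1 AA loop RNA; 0% = DMSO only wells and 100% = 100 µM mitoxantrone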
DNA CAG counter – DNA CAG dye complex inhibition counter-screen. shares compounds with rCAG binder. d(CAG) DNA oligo TO-PRO-1 dye displacement, fluorescence. inhibition, % at 3 µM. hit rate 94% among 4,300;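 active = inhibition above its plate's cutoff, the mean test-well inhibition plus 3 SD, cut at about 4.8% in these data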;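 note: 0% = DNA dye mix with DMSO and 100% = 100 µM mitoxantrone; hits displace the dye from DNA and so lower well fluorescence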
Active calls of the source: *; x = not tested or not shown. This is a sample that favours compounds with a hit; in the whole collection about 2.5% have one here.

SMILES	PG9 Ab binder	ABCB6 inh MLPCN	rCAG binder	Granule exo inh	rCAG binder conf	DNA CAG counter
CN(C)S(=O)(=O)c1cc(NC(=O)CNCc2ccc(F)cc2)ccc1Cl	-1	94	-5	10	x	x
COC(=O)c1ccc(CN(c2ccccn2)S(=O)(=O)c2ccccc2)cc1	0	95	2	0	x	x
Cn1cc(Cl)c(-c2n[nH]c(=S)n2-c2ccc(F)cc2)n1	0	102	0	-2	x	x
CCCCn1c(N)c(N(CCOC)C(=O)c2cc(C)oc2C)c(=O)[nH]c1=O	0	99	-1	0	x	x
O=C1/C(=C\c2ccc(O)c(O)c2)SC(=S)N1Cc1ccccc1	0	464	64*	4	69*	38*
COc1ccc(C(=O)/C(C#N)=N/Nc2cccc([N+](=O)[O-])c2)cc1	-1	102	44*	28	52*	13*
O=C(CCNC(=O)c1ccc(Br)cc1)NNC(=O)c1ccccc1O	1	98	-1	6	x	x
Cc1cccc2c(N=NC(=O)c3ccc(NS(=O)(=O)c4cccs4)cc3)c(O)[nH]c12	-2	100	42*	0	72*	30*
CC1CC(C)CN(C(=O)c2cccc(S(=O)(=O)Nc3cc(C(F)(F)F)ccc3Cl)c2)C1 (stereo unspecified)	-1	95	71*	0	66*	27*
COc1ccccc1N1CCN(CCS(=O)(=O)c2cc(Cl)ccc2Cl)CC1	-2	91	0	-4	x	x
COc1ccc(/C=N/NC(=S)Nc2ccccc2[N+](=O)[O-])cc1O	-1	97	38*	-1	24	11*
C=CCN(C)CC#Cc1ccc(OC)cc1	x	x	0	x	x	x
C=CCN1C(=O)C(O)(CC(=O)c2ccco2)c2cc(Br)ccc21 (stereo unspecified)	-1	101	2	9	x	x
O=C(O)CC(NC(=O)C1c2ccccc2Oc2ccccc21)c1ccc(Cl)cc1 (stereo unspecified)	3	103	39*	-2	26	4
CC(C)(C)c1ccc(OC(=O)Nc2ccc(O)c(C(=O)O)c2)cc1	1	101	54*	-3	37*	11*
CC(=O)N1CCOCCOCCN(C(C)=O)CCOCC1	-2	101	-2	-2	x	x
O=C(CCCN1C(=O)/C(=C/c2cccs2)SC1=S)Nc1ccc(C(=O)O)cc1	-3	101	42*	0	39*	7.8*
CN(Cc1ccc(F)cc1)S(=O)(=O)c1nnc(NC(=O)c2ccccc2Br)s1	0	95	68*	8	48*	14*
NS(=O)(=O)c1ccc(N=Nc2c(O)c(C(=O)O)cc3ccccc23)cc1	-7	99	46*	-3	48*	26*
O=C(/C=C/c1ccc([N+](=O)[O-])cc1)Nc1cccc(C(=O)Nc2ccccc2C(=O)O)c1	1	123	44*	-6	83*	50*
CC(/C=C1\SC(=S)N(c2ccc(C(=O)O)cc2)C1=O)=C\c1ccccc1	0	95	55*	-1	84*	52*
COc1ccccc1OCCCOc1ccc(/C=C2\SC(=O)NC2=O)cc1OC	-1	101	32	11	x	x
CCOC(=O)c1c(C)n(S(=O)(=O)c2ccc(C)cc2)c2ccc(O)c(C(=O)O)c12	2	89	66*	4	64*	27*
CC1CCCCN1C(=O)COC(=O)CNC(=O)c1sc2ccccc2c1Cl (stereo unspecified)	3	94	-7	1	x	x
COc1ccc(C=C2NC(=S)NC2=O)cc1	-11	98	1	-3	x	x
SMILES	PG9 Ab binder	ABCB6 inh MLPCN	rCAG binder	Granule exo inh	rCAG binder conf	DNA CAG counter
O=C(O)c1ccc(Cl)c(S(=O)(=O)N(Cc2ccccc2)c2ccc(F)cc2)c1	-1	98	54*	2	48*	13*
O=C(Nc1ccc2c(c1)OCCO2)C(C1CC1)N1CCN(c2ccc(C(F)(F)F)cn2)CC1 (stereo unspecified)	-1	96	2	-1	x	x
COc1ccccc1NC(=O)CSc1nc(O)cc(=O)n1C	1	95	19	1	x	x
O=C(O)/C(=C\c1ccccc1OC(F)F)c1ccc(-c2ccccc2)cc1	-1	110	48*	6	42*	13*
COc1ccc(OC)c(NC(=O)CSc2ccc(-c3cccnc3)nn2)c1	-1	98	-2	1	x	x
CCOC(=O)c1cc(-c2ccccc2C)n(CC2CC(c3ccc(OC)cc3)=NO2)n1 (stereo unspecified)	-1	96	-8	24	x	x
CCOc1ccc(-n2c(SCC(=O)Nc3ccc(S(=O)(=O)Nc4cc(C)nc(C)n4)cc3)nnc2-c2ccco2)cc1	x	x	40*	x	40*	14*
CCOc1ccc(Nc2nc(Cc3nnc(SCC(=O)O)o3)cs2)cc1	-3	93	46*	-4	29	9.0*
O=C1c2ccccc2C(=O)N1CCCCc1cn(C[C@H]2CC[C@@H]([C@@H]3CC[C@H](Cn4cc(CCCCN5C(=O)c6ccccc6C5=O)nn4)O3)O2)nn1	-1	96	-9	-1	x	x
O=C(CSCc1ccc(Cl)cc1)Nc1ccc(Br)cc1C(=O)O	-2	101	44*	12	36*	8.7*
Cc1cccc(NC(=O)CCN2CCCC(C)C2)c1 (stereo unspecified)	0	102	-2	-5	x	x
Cc1ccc(O)c(N=Cc2cc(Cc3ccccc3)cc([N+](=O)[O-])c2O)c1	-5	104	46*	1	27	16*
CCn1c(SCCC(=O)O)nnc1-c1cccnc1	-1	97	0	-1	x	x
O=C(O)CCN1C(=O)/C(=C2\C(=O)N(Cc3ccccc3Cl)c3ccccc32)SC1=S	-2	95	3	-5	x	x
c1ccc(N=Nc2cn[nH]c2-c2ccco2)cc1	-4	99	5	-2	x	x
COc1ccccc1NS(=O)(=O)c1ccc(C)c(C(=O)Nc2ccc(S(=O)(=O)Nc3onc(C)c3C)cc2)c1	0	100	63*	-7	57*	22*
COCCNC(=O)CN(Cc1ccc(F)cc1)C(=O)CCC(=O)Nc1nccs1	2	105	-1	7	x	x
C=CCn1c(CSCc2ccc(Cl)cc2Cl)nnc1SCC(=O)Nc1ccc(C(=O)O)cc1	-2	87	36*	-2	53*	16*
COc1ccc(S(=O)(=O)N2CCCCC2)cc1NC(=O)c1cccc(S(=O)(=O)N2CC(C)OC(C)C2)c1 (stereo unspecified)	-2	101	13	-1	x	x
